Results: PubChem BioAssay AID2006 (Sanford-Burnham Center for Chemical Genomics, 2009)
Hit rate of the full screen: of about 290,000 compounds, about 1,000 (0.34%) were called active. Cut-off read from the data, not from the text of the source: active = inhibition above about 50% (passing the limit was not always enough); inconclusive = no clear call, values can overlap the other calls. Many of the other results were omitted from the sample, so actives are more common in it than they were.

Molecular target: SUMO-conjugating enzyme UBC9 (Homo sapiens) (UniProt P63279)
Assay: blockers of SAE1/SAE2–UBC9 SUMO transfer – biochemical, HTRF, uHTS, primary screen (AID 2006)
Conditions: HTRF SUMOylation assay, SAE1/SAE2 + UBC9, in vitro, at 35 µM, stronger effect = higher value

Chain of SUMO-conjugating enzyme UBC9 (Homo sapiens) (P63279 whole entry, looked up): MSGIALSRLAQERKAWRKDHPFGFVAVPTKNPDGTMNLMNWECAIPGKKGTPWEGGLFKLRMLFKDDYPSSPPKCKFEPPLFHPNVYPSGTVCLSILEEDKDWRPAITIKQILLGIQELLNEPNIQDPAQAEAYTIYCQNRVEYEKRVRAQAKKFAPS

Compound | inhibition | inhibition (average of repeat tests)
O=c1oc2ccccc2cc1-c1csc(Nc2ccc(O)cc2)n1 | 7.7% (inactive) | 
O=[N+]([O-])c1cc(Cl)cc(/C=N/NC(=S)Nc2cc(S(=O)(=O)N3CCOCC3)ccc2Cl)c1O | 99.5% (active) | 
O=c1[nH]c2c(c(=O)n1Cc1ccccc1)CCC2 | 14.7% (inactive) | 
COc1ccc(NC(=O)CN(C)CC(=O)Nc2cccc(C(F)(F)F)c2)cc1 | 0.2% (inactive) | 
CC(=O)Oc1ccc2c(C)c(CC(C)O)c(=O)oc2c1 (configuration not stated) | 52.6% (active) | 46.3%
CCc1nn(CCCC(=O)NCc2ccc(C)cc2)c(=O)c2cc3occc3n12 | -4.3% (inactive) | 
COc1cc(N/C=C2\CC(=O)NC(C)=C2C#N)cc(OC)c1OC | 51.7% (active) | 
CCOC(=O)C1CCN(S(=O)(=O)c2ccc3c(c2)N(C)C(=O)CC(=O)N3C)CC1 | 10.1% (inactive) | 
CC(=O)N1CCC(N(C(=O)Nc2ccc(Cl)cc2)C(C)C)CC1 | 13.1% (inactive) | 
CCc1nn(CCCC(=O)NC(C)c2ccccc2)c(=O)c2cc3occc3n12 (configuration not stated) | 10.2% (inactive) | 
O=[N+]([O-])/C=C/c1ccc2c(ccn2Cc2ccccc2)c1 | 19.7% (inactive) | 
CCOc1ncccc1C(=O)NCCc1ccc(OC)cc1 | -5.7% (inactive) | 
CC(C)(C)C(=O)Nc1ccc(-c2cn3cccnc3n2)cc1 | 37.2% (inactive) | 
C=CCN(CC=C)S(=O)(=O)c1ccc(C(=O)Nc2nc3c(s2)CCc2ccccc2-3)cc1 | -14.9% (inactive) | 
CN1C(=O)/C(=C/c2ccco2)SC1=Nc1cccc(C(=O)O)c1 | 52.8% (active) | 
O=c1c(/C=N/O)coc2ccc(Cl)cc12 | 8.4% (inactive) | 
CC(=O)N1c2ccc(S(=O)(=O)N3CCC(C(=O)NC4CCCC(C)C4C)CC3)cc2CC1C (configuration not stated) | -4.4% (inactive) | 
CCCCCC(=O)Nc1ccc(S(=O)(=O)Nc2ccc(Cl)nn2)cc1 | 2.3% (inactive) | 
O=C(CN1CCN(S(=O)(=O)c2ccc(F)cc2)CC1)NC1CC1 | 8.8% (inactive) | 
N#Cc1ccc(Oc2ccc(C(F)(F)F)cc2NC(=O)c2ccc(F)cc2)cc1 | -26.5% (inactive) | 

Compound | inhibition | inhibition (average of repeat tests)
Clc1ccccc1CSc1nnc(-c2ccco2)c(-c2ccco2)n1 | 35.9% (inactive) | 
C/C(=N/Nc1nc(-c2ccccc2)c(CC(=O)O)s1)c1ccccc1 | 7% (inactive) | 
Brc1ccccc1C1Nc2cccc3cccc(c23)N1 | 69.7% (active) | 
COc1cccc(S(=O)(=O)NCc2ccc(C(=O)NCc3ccccn3)cc2)c1 | 0.6% (inactive) | 
Cc1cnc(C(=O)N2CCCC(N3CCN(c4ccccc4F)CC3)C2)cn1 (configuration not stated) | 5.2% (inactive) | 
CC(C)(C)OC(=O)c1c(N)n(CCCN2CCCC2=O)c2nc3ccccc3nc12 | 62.9% (active) | 40.3%
Cc1ccnc(NS(=O)(=O)c2ccc(NC(=O)c3oc4ccc(F)cc4c3C)cc2)n1 | 15.4% (inactive) | 
O=C(c1cccnc1)N1CCN(S(=O)(=O)c2cccs2)CC1 | -2% (inactive) | 
CCc1nc2cccnc2n1-c1ccc(C(=O)O)cc1 | 10.1% (inactive) | 
CCCN1CC=C2C(C#N)=C(N)C(C#N)(C#N)C(c3cc(OC)ccc3OC)C2C1 (configuration not stated) | 34.3% (inactive) | 
Cc1ccc(-n2ncc(C(=O)NC3CC3)c2C2CCN(C(=O)OC(C)(C)C)CC2)c(C)c1 | -2.6% (inactive) | 
C=CCc1ccccc1OCC(O)CN1CCN(CCO)CC1 (configuration not stated) | 0.7% (inactive) | 
CCOC(=O)N1CC=C2C(C#N)=C(N)C(C#N)(C#N)[C@H](c3cccs3)[C@H]2C1 | -13.8% (inactive) | 
O=C(COC(=O)c1cccs1)Nc1ccccc1Cl | -14.2% (inactive) | 
N#CC1(NC(=O)COC(=O)CCN=C2NS(=O)(=O)c3ccccc32)CCCCC1 | 2.6% (inactive) | 
Cc1nn(C)c(Cl)c1CN1CCC(n2nccc2NC(=O)C2CCCC2)CC1 | 3.6% (inactive) | 
CCOC(=O)c1sc2nc(CSc3ccccc3)[nH]c(=O)c2c1C | 25.9% (inactive) | 
COc1ccc(N2CCN(C3CCCCC3NS(=O)(=O)c3ccccc3)CC2)cc1 (configuration not stated) | -12.9% (inactive) | 
CC(C)[C@H](NC(=O)N1c2ccccc2NC(=O)[C@@H]1C(C)C)C(=O)N[C@H](C(=O)O)c1ccccc1 | 12.1% (inactive) | 
CN1CCC(=O)N([C@H](CO)Cc2ccccc2)CC1 | 13% (inactive) | 

Compound | inhibition | inhibition (average of repeat tests)
CCCCCC(=O)Nc1ccc(-c2cn3cccnc3n2)cc1 | 50.5% (active) | 60.8%
COc1ccc(C(=O)CC(=O)c2ccc(C)cc2)c(O)c1 | -0.3% (inactive) | 
Nc1c(NCCc2ccccc2)c2ccccc2oc1=O | 6.6% (inactive) | 
Cc1ccc2nc(-c3ccncc3)cc(C(=O)Nc3ccc(OC(F)F)cc3)c2c1 | 61.9% (active) | 
Cc1ccc(-c2nc(SCC(=O)Nc3ccccc3OC(F)F)c3c(C)c(C(=O)O)sc3n2)cc1 | 77.1% (active) | 
CCOC(=O)C1=C(c2ccc(OC)cc2)C(=O)c2ccccc2C1=O | 5.9% (inactive) | 
CC(=O)N/C(=N/c1nc(C)cc(C)n1)Nc1ccc(F)cc1F | 10.8% (inactive) | 
CCN(CC)CCn1c(N)c(S(=O)(=O)c2ccccc2)c2nc3ccccc3nc21 | 11.7% (inactive) | 
COc1cc(C(=O)Nn2c(CC(C)C)nc3ccccc3c2=O)cc(OC)c1OC | 7.6% (inactive) | 
CCCCN(C)CCCNC(=O)c1cc(-c2cccs2)nc2ccccc12 | 20.3% (inactive) | 
Cc1cccc(C(=O)Nc2ccc(Oc3cnccn3)cc2)c1 | 10.4% (inactive) | 
Cc1cc(/C=C2\SC(=O)N(C)C2=O)c(C)n1-c1cccc(C(=O)O)c1 | 0.8% (inactive) | 
CC(C)(C)NC(=O)CN(Cc1cccs1)C(=O)CNS(=O)(=O)c1ccccc1 | 5.5% (inactive) | 
CNC(=S)N/N=C/c1ccc(OCc2ccccc2)c(Br)c1 | 11.3% (inactive) | 
O=[N+]([O-])C(=c1ccc2c(c1)N1C3=C(CCCC3)CC3CCCCC31N=2)[N+](=O)[O-] (configuration not stated) | 57.5% (active) | 
Cc1cccc(N=C2NC(=O)/C(=C/c3cn(C)c4ccccc34)S2)c1 | 12.3% (inactive) | 
CC1(C(=O)NCCc2c[nH]c3ccccc23)C=CC2(CCCCC2)N1C(=O)c1ccccc1 (configuration not stated) | 0.3% (inactive) | 
CC(=O)NCC(=O)N1CCC(n2nccc2NC(=O)CCCc2ccccc2)CC1 | -2.9% (inactive) | 
Cc1[nH]c2c(C(=O)N3CCCC(CCC(=O)NCc4ccccc4F)C3)cccc2c1C (configuration not stated) | -0.7% (inactive) | 
